M1 PAM parental = M1 PAM counterscreen hit in parental CHO-K1 cells | ATP EC20, Fluo-8 calcium fluorescence; 0% at ATP EC20, 100% at ATP max | activation, % at 3 µM | hit rate 0.02% among 360,000 | AID 602247;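 active = activation above the run cutoff, the mean activation of all test compounds plus 3 SD, cut at about 40% in these data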;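 also: peak over basal fluorescence ratio in a 140 s read after ATP addition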
CHO-K1 Ca antag = M1 antagonist counterscreen hit in parental CHO-K1 cells. ATP-induced calcium, Fluo-8 fluorescence. inhibition, % at 3 µM. hit rate 0.6% among 360,000;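 active = inhibition above a per-plate cutoff, the plate's mean sample inhibition plus 3 SD, cut at about 24% in these data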;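 also: 0% = DMSO plus EC80 ATP and 100% = DMSO alone without ATP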
CHRM1 PAM = positive allosteric modulators of human M1 muscarinic receptor. hit rate 0.088% among 360,000. AID 588819. activation, % at 3 µM. CHO-K1 hM1, Fluo-8 calcium fluorescence, ACh EC20; 0% = ACh EC20, 100% = maximal ACh. P11229; in the data active = activation above about 19%, passing the limit was not always enough
Target sequence (P11229 whole entry, looked up): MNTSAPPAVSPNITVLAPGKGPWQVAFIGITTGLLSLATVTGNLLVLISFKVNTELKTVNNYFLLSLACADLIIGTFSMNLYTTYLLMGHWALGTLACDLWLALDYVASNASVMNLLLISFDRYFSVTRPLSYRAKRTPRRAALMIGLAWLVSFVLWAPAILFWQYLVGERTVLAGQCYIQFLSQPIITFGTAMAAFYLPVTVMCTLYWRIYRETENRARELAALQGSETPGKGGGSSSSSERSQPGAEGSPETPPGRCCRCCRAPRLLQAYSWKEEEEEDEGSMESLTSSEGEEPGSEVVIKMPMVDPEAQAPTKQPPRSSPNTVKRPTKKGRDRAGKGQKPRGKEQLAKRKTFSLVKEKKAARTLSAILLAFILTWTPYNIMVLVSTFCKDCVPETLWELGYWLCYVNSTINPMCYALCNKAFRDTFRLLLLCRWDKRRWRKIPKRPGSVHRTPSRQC
CHRM1 antagonist = antagonists of human M1 muscarinic receptor; P11229; CHO-K1 hM1, Fluo-8 calcium fluorescence, ACh EC80 antagonist; inhibition, % at 3 µM; hit rate 1.3% among 360,000;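 active = percent inhibition above its own plate's cutoff, namely the mean of that plate's compound wells plus 3 SD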;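 also: peak over basal fluorescence ratio during 140 s after agonist addition; 0% = ACh EC80 plus DMSO and 100% = DMSO alone without agonist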
M1 ag = agonists of human M1 muscarinic receptor; CHO-K1 hM1, Fluo-8 calcium fluorescence, agonist mode; 0% DMSO, 100% acetylcholine EC100; P11229; AID 588814; activation, % at 3 µM; hit rate 0.33% among 360,000;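 active = activation above the run's mean compound activation plus 3 SD, cut at about 16% in these data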;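 also: peak over basal fluorescence ratio within a 140 s kinetic read after compound addition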
CHO-K1 Ca ag = nonselective activator or artifact in parental CHO-K1 cells. activation, % at 3 µM. hit rate 0.48% among 360,000. Fluo-8 calcium fluorescence; scaled to maximal ATP response, vehicle zero; in the data active = activation above about 15%;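 also: untransfected CHO-K1 host cells lacking M1 receptor as counterscreen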
Starred values were filed as active, the others as inactive. The list is not random: actives were taken first. Their share in the collection is about 2.4%.

What do the screens show for `O=C(CN1C(=O)COc2ccccc21)NCCCN1CCCC1`?
M1 PAM parental: 6.3; CHO-K1 Ca antag: -3.3; CHRM1 PAM: 4.8; CHRM1 antagonist: -2.6; M1 ag: -5.8; CHO-K1 Ca ag: 0.8

How did COc1ccc(NCC(=O)Nc2ccc(Br)cc2F)c(OC)c1 do in these assays?
M1 PAM parental: 19.7; CHO-K1 Ca antag: -13.2; CHRM1 PAM: 12.5; CHRM1 antagonist: -14.6; M1 ag: -2.0; CHO-K1 Ca ag: 1.8

What do the screens show for `COC(=O)c1cnc(Nc2nc(C(N)Cc3ccccc3)cs2)nc1C(F)(F)F` (configuration not stated)?
M1 PAM parental: 6.5; CHO-K1 Ca antag: 7.4; CHRM1 PAM: 26.0*; CHRM1 antagonist: -12.1; M1 ag: 14.6; CHO-K1 Ca ag: 1.3

Results for COc1ccc(OC)c(C(=O)c2ccc(C(=O)Nc3ccc4ccccc4c3)cc2)c1 ?
M1 PAM parental: -15.8; CHO-K1 Ca antag: 26.6*; CHRM1 PAM: -5.1; CHRM1 antagonist: -2.6; M1 ag: -2.6; CHO-K1 Ca ag: -0.1

Results for Cc1cc(/C=C2\SC(=S)NC2=O)c(C)n1-c1ccccc1 ?
M1 PAM parental: -24.0; CHO-K1 Ca antag: 5.8; CHRM1 PAM: 12.2; CHRM1 antagonist: -20.6; M1 ag: 0.9; CHO-K1 Ca ag: 1.6

What do the screens show for `COc1ccc(S(=O)(=O)N2CCN(C(=O)c3ccc(=O)[nH]n3)CC2)cc1OC`?
M1 PAM parental: 2.5; CHO-K1 Ca antag: 7.5; CHRM1 PAM: 6.7; CHRM1 antagonist: -2.3; M1 ag: 0.6; CHO-K1 Ca ag: 16.2*

What do the screens show for `O=S(=O)(Nc1ccc(Nc2ccccc2)cc1)c1ccc(F)cc1`?
M1 PAM parental: -26.4; CHO-K1 Ca antag: 24.4*; CHRM1 PAM: 9.0; CHRM1 antagonist: -9.5; M1 ag: 0.0; CHO-K1 Ca ag: -0.5

What do the screens show for `COC(=O)C1=C(C)NC(=O)C1(NC(=O)c1ccncc1)C(F)(F)F` (configuration not stated)?
M1 PAM parental: 13.4; CHO-K1 Ca antag: -14.8; CHRM1 PAM: 5.2; CHRM1 antagonist: -2.7; M1 ag: -7.9; CHO-K1 Ca ag: 1.0

What do the screens show for `C/C(=N/NC(=O)c1cccs1)c1cccs1`?
M1 PAM parental: 9.9; CHO-K1 Ca antag: -16.7; CHRM1 PAM: 2.5; CHRM1 antagonist: -5.2; M1 ag: -2.5; CHO-K1 Ca ag: 0.1

What do the screens show for `CCC1CCCCN1CCCNC(=O)CCCOc1cc(=O)n(C)c2ccccc12` (configuration not stated)?
M1 PAM parental: 19.9; CHO-K1 Ca antag: -6.1; CHRM1 PAM: -29.2; CHRM1 antagonist: 48.8*; M1 ag: -10.4; CHO-K1 Ca ag: 0.0

What do the screens show for `O=C(c1cc(COc2ccc(F)cc2Cl)on1)N1CCC(c2ccncc2)CC1`?
M1 PAM parental: 4.0; CHO-K1 Ca antag: 2.3; CHRM1 PAM: -4.2; CHRM1 antagonist: 9.8; M1 ag: -5.3; CHO-K1 Ca ag: 10.2

What do the screens show for `Cc1ccc(S(=O)(=O)C(c2ccccc2)c2c(C)noc2C)cc1` (configuration not stated)?
M1 PAM parental: 5.0; CHO-K1 Ca antag: 1.3; CHRM1 PAM: -0.2; CHRM1 antagonist: -3.1; M1 ag: -7.7; CHO-K1 Ca ag: 0.0

Results for CCOC(=O)c1ccc(NC(=O)Nc2ccc(F)cc2)cc1 ?
M1 PAM parental: -5.8; CHO-K1 Ca antag: 48.6*; CHRM1 PAM: -14.7; CHRM1 antagonist: 21.0*; M1 ag: 10.3; CHO-K1 Ca ag: 12.2

How did C=CCOn1c(=O)c(-c2ccc(Cl)cc2)[n+]([O-])c2ccccc21 do in these assays?
M1 PAM parental: -3.0; CHO-K1 Ca antag: -5.1; CHRM1 PAM: 13.3; CHRM1 antagonist: -14.9; M1 ag: -3.4; CHO-K1 Ca ag: 0.7

What do the screens show for `COc1ccc(-c2ccnc3nc(N4CCOCC4)nn23)cc1`?
M1 PAM parental: -7.3; CHO-K1 Ca antag: 24.3*; CHRM1 PAM: -3.3; CHRM1 antagonist: 3.4; M1 ag: -1.2; CHO-K1 Ca ag: -0.3

How did CC(C)N(CCNCC(O)COc1ccc(C(C)(C)c2ccccc2)cc1)C(C)C (configuration not stated) do in these assays?
M1 PAM parental: 11.2; CHO-K1 Ca antag: -5.5; CHRM1 PAM: -19.0; CHRM1 antagonist: 34.5*; M1 ag: -4.1; CHO-K1 Ca ag: 6.0

Results for O=C(Nc1c(Cl)cccc1Cl)Oc1cccc2cccnc12 ?
M1 PAM parental: 13.2; CHO-K1 Ca antag: -1.2; CHRM1 PAM: 2.3; CHRM1 antagonist: -4.0; M1 ag: -11.7; CHO-K1 Ca ag: 1.0

Results for CC1=CC(C)(C)N(C(=O)CNC2CCCCC2)c2cc(C)ccc21 ?
M1 PAM parental: 10.2; CHO-K1 Ca antag: -9.1; CHRM1 PAM: -23.7; CHRM1 antagonist: 99.5*; M1 ag: -5.5; CHO-K1 Ca ag: 1.2

Screens deposited in PubChem BioAssay by The Scripps Research Institute Molecular Screening Center.
